# Assay results published in PubChem BioAssay (NCI).
# This is part of a sample that, as a whole, favours compounds with a hit. Of some 83,000 tested, about 20% had one in any assay.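 For each line, cells grew in 96-well plates with the test compound present at a single concentration for 48 hours.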 Unmarked numbers belong to inactive results. Active and inactive are the calls of the source. How the source made its calls: active means growth percent below 10; inactive means the rest.
# How the values were obtained:
# Test in all cases: NCI-60 one-dose screen, 48 h (100 = growth as untreated, 0 = no growth, -100 = all killed)
# Conditions in all cases: 10 µM unless noted
# SK-MEL-2 melanoma = test system: SK-MEL-2 melanoma
# EKVX NSCLC = test system: EKVX NSCLC
# SN12C renal = test system: SN12C renal
# UO-31 renal = test system: UO-31 renal
# TK-10 renal = test system: TK-10 renal
# ACHN renal = test system: ACHN renal
# CAKI-1 renal = test system: CAKI-1 renal
# A498 renal = test system: A498 renal
# CCRF-CEM leukemia = test system: CCRF-CEM leukemia
# MOLT-4 leukemia = test system: MOLT-4 leukemia
# SR leukemia = test system: SR leukemia
# RPMI-8226 leukemia = test system: RPMI-8226 leukemia
# OVCAR-8 ovarian = test system: OVCAR-8 ovarian
# OVCAR-5 ovarian = test system: OVCAR-5 ovarian
# OVCAR-4 ovarian = test system: OVCAR-4 ovarian
# SK-OV-3 ovarian = test system: SK-OV-3 ovarian
# IGROV1 ovarian = test system: IGROV1 ovarian
# OVCAR-3 ovarian = test system: OVCAR-3 ovarian
# HS 578T breast = test system: HS 578T breast
# NCI/ADR-RES ovarian = test system: NCI/ADR-RES ovarian
Structure (SMILES),growth (SK-MEL-2 melanoma),growth (EKVX NSCLC),growth (SN12C renal),growth (UO-31 renal),growth (TK-10 renal),growth (ACHN renal),growth (CAKI-1 renal),growth (A498 renal),growth (CCRF-CEM leukemia),growth (MOLT-4 leukemia),growth (SR leukemia),growth (RPMI-8226 leukemia),growth (OVCAR-8 ovarian),growth (OVCAR-5 ovarian),growth (OVCAR-4 ovarian),growth (SK-OV-3 ovarian),growth (IGROV1 ovarian),growth (OVCAR-3 ovarian),growth (HS 578T breast),growth (NCI/ADR-RES ovarian)
COc1cc(-c2nc3ccc(C)cc3[nH]2)ccc1OCc1nnc(-c2ccc(Br)cc2)o1,83%,42.7%,36.2%,43%,33.2%,55.9%,44.6%,89.3%,26.4%,25%,-16% (active),-12.9% (active),28.4%,92.1%,10.6%,59.3%,64.2%,39.1%,-4.08% (active),71.4%
COc1cc2nc(SCc3ccccc3)n(-c3ccc(Cl)cc3)c(=O)c2cc1OC,28.3%,-13.1% (active),-11.3% (active),-38.8% (active),-38.8% (active),-66.4% (active),-75.5% (active),7.03% (active),18.5%,43.1%,5.33% (active),34%,-19.9% (active),34.3%,-55.6% (active),-19.1% (active),4.02% (active),-42.6% (active),-9.89% (active),-30.4% (active)
CCOC(=O)C(N=Nc1ccc(S(=O)(=O)N=C(N)N)cc1)C(C)=O (centres undefined),119%,111%,101%,97.6%,88.6%,98.2%,96.3%,102%,101%,110%,99.4%,98.5%,104%,104%,105%,138%,110%,113%,111%,113%
O=C(CSc1nc2ccccc2c(=O)[nH]1)NCCN1CCCCC1,92.5%,93.7%,96.4%,78.6%,94.9%,103%,82.4%,105%,98.5%,103%,90.9%,100%,97.7%,94.2%,98.8%,107%,104%,105%,94.1%,102%
CCCCSc1nc(Nc2ccc(S(N)(=O)=O)cc2)c(C#N)c(-c2cc(OC)c(OC)c(OC)c2)n1,87.7%,55.2%,23.1%,12.1%,82.2%,12.2%,34.9%,88.1%,22.1%,-29.9% (active),8.85% (active),10.7%,31.5%,53.7%,40.2%,105%,46.8%,49.8%,67.8%,32.5%
CN(C)CCCNC(=O)c1cc(NC(=O)c2cc(NC(=O)c3ccc(C#Cc4ccccc4)cc3)cn2C)cn1C,-88.8% (active),27%,-18.5% (active),36.1%,42.9%,19.2%,18.6%,83.5%,-24.3% (active),-29.5% (active),-46.3% (active),-49% (active),-0.647% (active),36.8%,43.6%,46.5%,34.3%,-2.81% (active),31.7%,56.6%
CN(C)c1nc(NCCNS(=O)(=O)c2ccc(C3=Nc4c(N)nc(N)nc4NC(c4ccccc4)C3)cc2)nc(Nc2ccc(F)cc2)n1 (centres undefined),68.6%,51.4%,37.8%,69%,65%,76.3%,61.2%,57.3%,22.2%,2.62% (active),1.17% (active),4.93% (active),42.3%,75.3%,38.9%,80.7%,32.1%,45.2%,46.3%,92.9%
C=C1CCC2C3(C)COC(c4ccccc4)OC3CCC2(C)C1CC(NCc1ccccc1)C1=CCOC1=O (centres undefined),101%,73.8%,79.4%,56.7%,76%,86.4%,58.1%,76.6%,101%,61.1%,68.6%,34.1%,82.9%,87.5%,82.8%,79.9%,90.6%,83%,78%,77.7%
Cc1ccc(Cc2cnc(NC(=O)c3ccc(/C=C4\SC(=S)N(C)C4=O)cc3)s2)cc1,25.6%,60%,30.8%,37.7%,61.5%,31.1%,38.4%,107%,32.3%,24.1%,30%,31.4%,35.3%,34.3%,48.2%,29.3%,33%,3.26% (active),39.2%,-28.5% (active)
Cc1ccc([C@H]2C(C(=O)c3ccc(Cl)cc3)C3(N[C@@H]2c2ccccc2)C(=O)Nc2ccc(Br)cc23)cc1 (some centres undefined),60.2%,65.3%,4.02% (active),38.6%,91.6%,47%,44%,101%,68.7%,8.72% (active),2.24% (active),40.7%,66.4%,73.2%,56.3%,79.4%,60.1%,64%,83.2%,55.5%
COc1ccc(C2CC(c3ccc(S(=O)(=O)NCCNc4nc(Nc5ccc(F)cc5)nc(N(C)C)n4)cc3)=Nc3c(N)nc(N)nc3N2)cc1 (centres undefined),107%,87.9%,81.1%,86.2%,107%,92.7%,88.1%,93.6%,36.2%,20.6%,8.79% (active),24%,79.5%,98.8%,83.7%,108%,95.7%,95.4%,70.6%,99.9%
C#C[C@]1(O)CC[C@H]2[C@@H]3CC=C4c5sc(-c6ccc(O)c(O)c6)nc5CC[C@]4(C)[C@H]3CC[C@@]21C,-97.9% (active),-74.4% (active),-89.5% (active),-93.8% (active),-44.9% (active),-88.9% (active),-51.2% (active),-88.5% (active),-27.9% (active),-48% (active),-25.7% (active),-50.4% (active),-77.3% (active),-87% (active),-68.1% (active),-78.2% (active),-67.4% (active),-56.3% (active),-32.6% (active),-27.2% (active)
COc1ccc(NC(=O)[C@@H](N)Cc2ccccc2)cc1C(=O)Nc1cccc(C2CC(=O)c3c(cc(OC)c(OC)c3OC)O2)c1 (some centres undefined),77.9%,72.9%,56.4%,33.8%,94.8%,54.2%,54.1%,96.3%,15%,19.5%,14.7%,20.2%,29.1%,101%,54.7%,152%,74.5%,64%,77.6%,39.3%
COc1cc(CNC(=O)/C=C/c2ccc3c(c2)OCO3)ccc1OCc1cn(-c2ccc([N+](=O)[O-])cc2)nn1,118%,71.5%,82.6%,78.2%,106%,90.5%,64.3%,113%,99.5%,72.4%,69.3%,74.2%,90.5%,97.7%,75.7%,99.3%,107%,108%,–,86.7%
O=C(NN1C(=O)/C(=C/C=C/c2ccc([N+](=O)[O-])o2)SC1=S)c1cccc(O)c1,-88.2% (active),-96.8% (active),-99.8% (active),-98.6% (active),-96.3% (active),-100% (active),-100% (active),2.42% (active),0.334% (active),2.92% (active),2.86% (active),-10.1% (active),-80.3% (active),-98.5% (active),-100% (active),-80.9% (active),-97.9% (active),-100% (active),-14.6% (active),-32.1% (active)
